Test results reported in PubChem BioAssay AID677 (Vanderbilt High Throughput Screening Facility, 2007).
Screen size: about 1,700 compounds; about 720 (42%) were called active.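 Rule for the calls: active = calcium response below the same-plate mean of wells given acetylcholine alone at its 80%-effect dose, minus 3 SD; inactive = the rest.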 So high a share suggests a set chosen from earlier hits. Not all results are given here.

Each compound was assayed against Muscarinic acetylcholine receptor M1 (Rattus norvegicus) (UniProt P08482) (assay: rat M1 muscarinic receptor antagonists, confirmation, CHO cells, Fluo-4 calcium, duplicate (AID 677;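 note: raw fluorescence intensity difference in arbitrary instrument units and not normalized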)). Details: ACh EC80 antagonism, at 10 µM, hits give low values.
Sequence of Muscarinic acetylcholine receptor M1 (Rattus norvegicus) (P08482 whole entry, looked up): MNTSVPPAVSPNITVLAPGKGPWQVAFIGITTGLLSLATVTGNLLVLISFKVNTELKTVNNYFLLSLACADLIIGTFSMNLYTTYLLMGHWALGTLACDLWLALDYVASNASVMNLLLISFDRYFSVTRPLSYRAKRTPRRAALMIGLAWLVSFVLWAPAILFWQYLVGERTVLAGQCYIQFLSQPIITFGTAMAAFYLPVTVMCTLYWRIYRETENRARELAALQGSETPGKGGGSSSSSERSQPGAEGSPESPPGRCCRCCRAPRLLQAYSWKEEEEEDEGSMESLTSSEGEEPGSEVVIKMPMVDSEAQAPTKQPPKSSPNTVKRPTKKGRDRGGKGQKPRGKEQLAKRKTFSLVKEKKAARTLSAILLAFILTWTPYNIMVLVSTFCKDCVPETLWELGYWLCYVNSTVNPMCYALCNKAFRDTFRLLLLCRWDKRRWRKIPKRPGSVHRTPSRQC
For CN1CCN(c2ccc(NC(=O)COc3ccc(Cl)cc3Cl)cc2)CC1, the calcium response (max-min fluorescence) was 339 (active).
In the case of Cc1c(C)c2cc3c4c(oc3c(C)c2oc1=O)CCCC4, the calcium response (max-min fluorescence) is reported as 548 (inactive).
CN(C)[C@@H]1C(=O)C(C(N)=O)=C(O)[C@@]2(O)C(=O)C3=C(O)c4c(O)ccc(Cl)c4[C@@H](O)[C@H]3C[C@@H]12 was tested, and the calcium response (max-min fluorescence) was 610 (inactive).
O=C(C(NS(=O)(=O)c1cccc2nsnc12)c1ccccc1)N1CCN(c2ccccn2)CC1 (stereo not given) was tested, and the calcium response (max-min fluorescence) was 430 (active).
For Cc1ccc(-c2noc(CCC(=O)Nc3ccccc3N3CCN(C)CC3)n2)cc1, the calcium response (max-min fluorescence) was 535 (active).
CCCCN(CCCC)C(=O)CCS(=O)(=O)c1ccc2c(c1)n(C)c(=O)c(=O)n2C was tested, and the calcium response (max-min fluorescence) was 581 (inactive).
For O=C(NCCCN1CCCCCC1)C1CC(=O)N(C2CCCC2)C1 (stereo not given), the calcium response (max-min fluorescence) was 430 (active).
CCOC(=O)N1CCN(C(=O)C2CCCN(c3ncnc4c3sc3cccc(F)c34)C2)CC1 (stereo not given) was tested, and the calcium response (max-min fluorescence) was 126 (active).
For COc1cccc2sc(Nc3nc(C)c(C(C)=O)s3)nc12, the calcium response (max-min fluorescence) was 507 (inactive).
In the case of CC1(C)Cc2c(sc3nc4n(c(=N)c23)CCCCC4)CO1, the calcium response (max-min fluorescence) is reported as 398 (inactive).
With CCOC(=O)c1c(-c2ccc(C)cc2C)csc1NC(=O)CSc1nnnn1C the calcium response (max-min fluorescence) was 519 (inactive).
For O=C1NC(Nc2nc3ccccc3s2)(C(F)(F)F)C(=O)N1C1CCCCC1 (stereo not given), the calcium response (max-min fluorescence) was 339 (active).
With COc1ccccc1OCCOc1ccc(/C=N/n2cnnc2)cc1 the calcium response (max-min fluorescence) was 587 (inactive).
With Cc1ccsc1-c1nc(CSCC(=O)NCCN2CCCC2)c(C)o1 the calcium response (max-min fluorescence) was 379 (active).
For COC(CCN(C)C)(c1ccccc1)c1ccccc1, the calcium response (max-min fluorescence) was 226 (active).
In the case of COc1cc(Cl)c(C)cc1NC(=O)CSc1nnc(-c2ccco2)n1CC(C)C, the calcium response (max-min fluorescence) is reported as 533 (inactive).
For CCOC(=O)Nc1ccc2c(c1)N(C(=O)CN1CCN3CCCC3C1)c1ccccc1CC2 (stereo not given), the calcium response (max-min fluorescence) was 476 (active).
Cc1nc2c(-c3ccc(F)cc3)c(C)nn2c(C)c1CCC(=O)N1CCN(c2ccccn2)CC1 was tested, and the calcium response (max-min fluorescence) was 512 (active).
For O=S(=O)(CCc1nc2ccccc2o1)c1ccc(Cl)cc1, the calcium response (max-min fluorescence) was 608 (inactive).
In the case of O=C(CCN1C(=O)COc2ccccc21)NCCCN1CCN(c2ccc(F)cc2)CC1, the calcium response (max-min fluorescence) is reported as 484 (inactive).
CSc1nnc2c(n1)OC(c1ccsc1)N(C(C)=O)c1ccccc1-2 (stereo not given) was tested, and the calcium response (max-min fluorescence) was 250 (active).
With O=C(c1ccco1)N1CCN=C1SCc1cccc(Cl)c1 the calcium response (max-min fluorescence) was 602 (inactive).
COc1ccc(-c2nnn(Cc3nc(N)nc(N4CCCCC4)n3)n2)cc1 was tested, and the calcium response (max-min fluorescence) was 539 (inactive).
For CCCCCOC(=O)NCCOC(=O)Nc1ccc(C(=O)OCC)cc1, the calcium response (max-min fluorescence) was 655 (inactive).
For CCOC(=O)c1[nH]c2ccc(OC)cc2c1NC(=O)CCN1CCN(Cc2ccccc2)CC1, the calcium response (max-min fluorescence) was 218 (active).
CC(C)(C)n1nnnc1C(c1cccs1)N(Cc1cccnc1)CC1CCCO1 (stereo not given) was tested, and the calcium response (max-min fluorescence) was 380 (active).
With Cc1ccccc1C(OCC(O)CN1CCCCC1CCO)c1ccccc1 (stereo not given) the calcium response (max-min fluorescence) was 337 (active).
CCN(CCCCOC(=O)c1ccc(OC)c(OC)c1)C(C)Cc1ccc(OC)cc1 (stereo not given) was tested, and the calcium response (max-min fluorescence) was 18.8 (active).
CCC(=O)c1ccc(OCC(O)CN2CCN(c3cccc(C(F)(F)F)c3)CC2)cc1 (stereo not given) was tested, and the calcium response (max-min fluorescence) was 531 (inactive).
For CCN1CCN(c2c(Cl)cccc2NC(=O)c2ccc(Br)o2)CC1, the calcium response (max-min fluorescence) was 179 (active).
CCOC(=O)N1CCN(S(=O)(=O)c2cc(Br)cc3c2N(C(=O)C2CC2)CC3)CC1 was tested, and the calcium response (max-min fluorescence) was 646 (inactive).
For CC1(C)CN=C(N2CCN(c3ncnc4sc5c(c34)CCCC5)CC2)S1, the calcium response (max-min fluorescence) was 344 (active).
CCCCN(C)C(=O)c1ccc2c(c1)N(CC)C(=O)c1ccccc1S2(=O)=O was tested, and the calcium response (max-min fluorescence) was 320 (active).
For CN(C)CCOC(=O)C(c1ccccc1)C1(O)CCCC1 (stereo not given), the calcium response (max-min fluorescence) was 17.7 (active).
For COC(=O)c1ccc(NC(=O)CN(c2ccc(C)cc2)S(=O)(=O)c2c(C)n[nH]c2C)cc1, the calcium response (max-min fluorescence) was 538 (inactive).
CC1=Nn2c(nnc2-c2ccccc2)SC1 was tested, and the calcium response (max-min fluorescence) was 675 (inactive).
With COC(=O)c1ccc(C2C3=C(Nc4nnnn42)c2ccccc2OC3)cc1 (stereo not given) the calcium response (max-min fluorescence) was 596 (inactive).
For Cc1cccc(N2CCN(Cc3c(C)n(C)n(-c4ccccc4)c3=O)CC2)c1C, the calcium response (max-min fluorescence) was 413 (active).
With Cc1cc(C)n(-c2nc(SCC(=O)N3CCCC3)c3c4c(sc3n2)CCCC4)n1 the calcium response (max-min fluorescence) was 466 (inactive).
For COc1ccc(-c2noc(CN(C)S(=O)(=O)c3ccc(C)cc3)n2)cc1, the calcium response (max-min fluorescence) was 520 (inactive).
In the case of O=C(NCC(F)(F)F)Nc1nnc(C(F)(F)F)s1, the calcium response (max-min fluorescence) is reported as 552 (inactive).
In the case of C=C(C)Cn1c(N2CCCC2)nc2c1c(=O)[nH]c(=O)n2C, the calcium response (max-min fluorescence) is reported as 505 (inactive).
O=C(c1ccc(S(=O)(=O)N2CCOCC2)cc1)N1CCN(c2ccccc2)CC1 was tested, and the calcium response (max-min fluorescence) was 556 (inactive).
Cc1nc2ccccc2c2oc(C(=O)NCCCN3CCC(C)CC3)cc12 was tested, and the calcium response (max-min fluorescence) was 498 (active).
With CC12CN(Cc3ccccc3)CC(C)(CN(Cc3ccccc3)C1)C2=NO the calcium response (max-min fluorescence) was 113 (active).
With COc1cccc(OCCOc2cccc(/C=N/n3cnnc3)c2)c1 the calcium response (max-min fluorescence) was 588 (inactive).
CCC1(C)Cc2c(sc3nc4n(c(=O)c23)CCCS4)CO1 (stereo not given) was tested, and the calcium response (max-min fluorescence) was 471 (inactive).
With CCC/C(O)=C1\C(=O)CC(C)(C)CC1=Nc1ccccc1OC the calcium response (max-min fluorescence) was 647 (inactive).
With COCCn1c(SCC(=O)Nc2cc(Cl)ccc2OC)nc2c(c1=O)SC(C)C2 (stereo not given) the calcium response (max-min fluorescence) was 596 (inactive).
COc1cc(OC)c(C(=O)NC2CC(C)(C)NC(C)(C)C2)cc1OC was tested, and the calcium response (max-min fluorescence) was 510 (inactive).
With CCCCOc1ccc(C(C)(O)CCN2CCOCC2)cc1 (stereo not given) the calcium response (max-min fluorescence) was 448 (active).
With O=S(=O)(c1ccc(OCC(O)CN2CCN(c3ccccc3Cl)CC2)cc1)N1CCOCC1 (stereo not given) the calcium response (max-min fluorescence) was 515 (active).
With c1ccc(-c2cc(-c3nnc4sc(-c5ccccn5)nn34)[nH]n2)cc1 the calcium response (max-min fluorescence) was 437 (active).
With CCn1c(=N)n(CC(=O)c2cccc(OC)c2)c2ccccc21 the calcium response (max-min fluorescence) was 447 (active).
With O=C(C(c1ccccc1)c1ccccc1)N1CCN(CC(O)COc2ccccc2)CC1 (stereo not given) the calcium response (max-min fluorescence) was 490 (active).
In the case of CCn1c(=O)cc(OCC(=O)NCCCN2CCN(c3cccc(Cl)c3)CC2)c2ccccc21, the calcium response (max-min fluorescence) is reported as 499 (active).
In the case of CC1CCCC(C)N1CCCNC(=O)c1cc2c(=O)n(C)c3ccccc3c2n1C (stereo not given), the calcium response (max-min fluorescence) is reported as 487 (inactive).
With O=C(c1ccc(-n2cnnn2)cc1)N1CCN(C(c2ccccc2)c2ccccc2)CC1 the calcium response (max-min fluorescence) was 100 (active).
With COCCN(C(=O)CCC(=O)Nc1ccccn1)C(C(=O)NCCC(C)C)c1ccc(OC)cc1 (stereo not given) the calcium response (max-min fluorescence) was 575 (inactive).
With O=C(Nc1ccncc1)c1c(F)cccc1F the calcium response (max-min fluorescence) was 653 (inactive).
For CCOc1ccccc1C(=O)NCCCn1ccnc1, the calcium response (max-min fluorescence) was 665 (inactive).
COc1ccc(S(=O)(=O)Nc2ccc3c(c2)OCO3)cc1Cl was tested, and the calcium response (max-min fluorescence) was 516 (inactive).
For CCOC(=O)N1CCN(CC(=O)Nc2cc(C)nn2-c2nc3ccccc3s2)CC1, the calcium response (max-min fluorescence) was 645 (inactive).
With C=CCSc1nc2ccccc2[nH]1 the calcium response (max-min fluorescence) was 649 (inactive).
In the case of O=C(CCCN1C(=O)CSc2ncccc21)N1CCN(c2cccc(C(F)(F)F)c2)CC1, the calcium response (max-min fluorescence) is reported as 462 (active).
In the case of O=C(NC1=NCCS1)c1ccc(Cl)s1, the calcium response (max-min fluorescence) is reported as 680 (inactive).
O=C(Cc1cccs1)N1CCCC(c2nc(-c3ccc(S(=O)(=O)N4CCCC4)cc3)no2)C1 (stereo not given) was tested, and the calcium response (max-min fluorescence) was 457 (active).
With CCOC(=O)C1CCN(Cc2coc3ccc(Cl)cc3c2=O)CC1 the calcium response (max-min fluorescence) was 351 (active).
N#CC(C(=O)c1ccc(S(=O)(=O)N2CCCCCC2)cc1)c1nc2ccccc2[nH]1 (stereo not given) was tested, and the calcium response (max-min fluorescence) was 689 (inactive).
For CCN1C(=O)/C(=C2\SC(N3CCCCC3)=NC2=O)c2ccccc21, the calcium response (max-min fluorescence) was 460 (inactive).
C=CCn1c(=S)[nH]c2nc3c(cc2c1=O)COC(C)(C)C3 was tested, and the calcium response (max-min fluorescence) was 521 (inactive).
For CCOC(=O)c1c(NC(=O)CSc2nnc(CN3CCOCC3)n2C)sc2c1CCCC2, the calcium response (max-min fluorescence) was 535 (inactive).
With CCOC(=O)C1=C(CC)Nc2ccccc2N=C1NC(=O)c1cccc(S(=O)(=O)N2CCCC2)c1 the calcium response (max-min fluorescence) was 466 (active).
CCC(C)(NC(=O)c1ccccn1)C(=O)NC1CCCCC1 (stereo not given) was tested, and the calcium response (max-min fluorescence) was 623 (inactive).
In the case of CCC(C(=O)OCCN(CC)CC)c1ccccc1 (stereo not given), the calcium response (max-min fluorescence) is reported as 24 (active).
CCOC(=O)N1CCN(C(=O)C2CCN(c3ncnc4c3sc3cccc(F)c34)CC2)CC1 was tested, and the calcium response (max-min fluorescence) was 468 (active).
For Cn1c(CCN2CCCCCC2)nc2cc(NC(=O)Nc3ccccc3)ccc21, the calcium response (max-min fluorescence) was 252 (active).
With CN1CCN(CC(=O)Nc2sc3c(c2C#N)CCC(C(C)(C)C)C3)CC1 (stereo not given) the calcium response (max-min fluorescence) was 551 (inactive).
With COc1ccc(CCn2c(=N)c(C(=O)NCc3ccco3)cc3c(=O)n4cccc(C)c4nc32)cc1 the calcium response (max-min fluorescence) was 489 (inactive).
With Cc1ccc(-c2csc3nnc(SCC(=O)NCc4ccco4)n23)cc1 the calcium response (max-min fluorescence) was 620 (inactive).
